Experimental data from the supplement of paper PMC6555819.

Each sequence was assayed on VDR:RXRa (NR concentration 270 nM, RXRa partner concentration 90 nM) (assay: PBM binding z-score (relative to random genomic background probes); higher = stronger binding; sequences stand for … in GC…GCGATTGACAGCGTAGAATGAAGG).
Experimental: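 Protein-binding microarray (Agilent 4x180K custom design, double-stranded 60-nt probes: 5' GC cap, 34-nt variable region, 24-nt constant primer region; full probe sequence given). Purified or IVT nuclear receptor:RXRα heterodimers (3:1 NR:RXRα, mostly 270:90 nM) or homodimers were incubated for 1 h in PBS with 2% milk and no ligand, then detected with Alexa488 antibodies. Fluorescence from o1-orientation probes (~5 replicates averaged) was converted to z-scores against 500 random hg19 background probes. Variable regions are seed direct-repeat (DR0–DR5) sites, all their single-nucleotide variants and half-site ablations.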

Row | Sequence | PBM binding z-score
1 | ACAAGCAGGCCAAGTTTGGGTCACTCAAACAAAG | 0.676
2 | CAAACTAGGTCACGAAAGGTCAAAGTAGAATGAC | 6.69
3 | ATCGAAAGGTCGACGAGGTGAGCATACACCGTTT | 5.07
4 | CCGTCTGGGGCAAGGTTACCATAACGCACAGCCA | 0.236
5 | CAAACTAGGTCACAGAGGTGAAAGTCCGTGCGTA | 5.99
6 | CTCGAAAGGTCGTGCTCAGGTCAGTATACCAAAC | 5.19
7 | TCTATTAGTTGAAAGGCAACCGACGAGTCCGTTT | 0.899
8 | CCGACTCGGGCAAGGTTACCATAACGCACAGCCA | -0.103
9 | ATCTCAAGGTAAAAGTTCAGTGAATCCCGAGGAT | 1.6
10 | CAAACTAGGTCAGAGGTCAAAGTCGAGCCAACCA | 6.04
11 | CCGAGTAGGTTATGGAGCATTCAGGCAACGGTGA | -0.239
12 | TCTAGCTGGCCAGAGGGTCACTCAAGAGGTACGG | 1.44
13 | TCATATAGGTCAACAGGTGAAAGTCCGTAAGTTA | 4.41
14 | CCGACTGGGGCAAGGTTACCATAACGCACAGCCA | 0.0411
15 | TAGCCTAGCTCAGATCGGGCCAGTATACGCTATA | -0.94
16 | GCGACTGGGGCAAAGCAGGTTTCCATAAGGTTGG | -0.475
17 | TCTGCTAGTTCAGTTGGTCAGCTAACGAGCTGCC | -0.158
18 | GCTAGTTGGTCAGTAAAAGGTCACACAACGGTCG | 4.19
19 | GCAAATAGGTAATACAAGGTGAAAGTCCGATTGT | 0.551
20 | TCTGCTAGGTGAGTTGGTCAGCTAACGAGCTGCC | -0.769

Row | Sequence | PBM binding z-score
21 | TAGAGTAGGTTAGGGGCATTCAGAATGGCGTCGA | 1.06
22 | ACTAGCAGGCCAAATTTGGGTCACTCAAACAAAG | 0.734
23 | CCGAGTAGGTTATGGGGCACTCAGGCAACGGTGA | -0.0808
24 | CGTCAAAGTTTAACTAAGGTAACGTAAAGCACGC | 0.861
25 | TCTTGTAGATCAAACGTTAAGAAAGCCGAAGCCT | 0.359
26 | TCATATAGGGAAATGCTAGGTGAAAGTCCGATCT | 0.702
27 | TCTTATAGGTAAACAGGTGAAAGTCCGTAAGTTA | 1.17
28 | CCTTCCGGGTCACTCCAGGTTATAGCATCGGAGT | 4.21
29 | ACTAGCAGGCCAAGTTTGGGTCACTCCAACAAAG | 0.642
30 | AATACAGTGTCACTAGGCCAGAGTAGGTACGAAT | -0.0369
31 | TCTCGGAGGACACGAAAGGCCAGAGCTCGACATC | -0.308
32 | GGAACGAGGGCAAAGTTGCTAGCATCTGTCGACG | 1.01
33 | CATACTAGGTCACCGGAAGGTCAAAGTCCGCATG | 6.08
34 | TCTTGTAGATCAAAAGTTAAGAAAGCCGAAGCCT | 0.386
35 | CCTTACGGTTCACGAGGTTATAGCACGACGAGCG | 4.12
36 | CCTTACGGGTAAAGGTTATAGCACGGGTGGTACG | 0.723
37 | GCAGACAGGTGAAACGCAGGTAAGTCAGGGTGGC | -0.562
38 | ATCTCTAGGTAAGACTCAGTTCACTGAAGAACGC | 1.74
39 | CAAACTAGGTCACAGATGTCAAAGTCCGTGCGTA | 4.5
40 | TTACCAAGGTGCGCTGAGGTCGTTGATCCAACTC | 4.07
